# High-throughput results from PubChem.
# In the library only some 27% were active in any assay of this set; here they are far more common.
# sEH inh: soluble epoxide hydrolase (human) inhibition; P34913; recombinant human sEH enzymatic activity assay; inhibition, % at 2 µM; 0.34% of 91,000 active; in the data active = inhibition above about 80%
# CYP2C19 activ: increases human CYP2C19 enzyme activity; P33261; 96,000 tested, under 10 active; AID 1025; activation factor at 5 µM; recombinant CYP2C19, luciferin-H EGE luminescence; active compounds read high; 0 = fully inhibited enzyme, 1 = untreated enzyme;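 active = activation factor of at least 2 at 5 µM in the primary screen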;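 also: 0 = wells with 2.5 mM tranylcypromine and 1 = vehicle-only wells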
# CYP2C9 activ: CYP2C9 (human) activation. 1.4% of 96,000 active. P11712. recombinant CYP2C9, luciferin-H conversion, luminescence; active compounds read high; factor 1 = untreated enzyme, 0 = blocked. activation factor at 5 µM;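 active = activation factor of 2 or more for CYP2C9 at a 5 µM dose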;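 also: 0 = sulfaphenazole-blocked wells and 1 = vehicle-only wells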
# Target sequence (P11712 whole entry, looked up): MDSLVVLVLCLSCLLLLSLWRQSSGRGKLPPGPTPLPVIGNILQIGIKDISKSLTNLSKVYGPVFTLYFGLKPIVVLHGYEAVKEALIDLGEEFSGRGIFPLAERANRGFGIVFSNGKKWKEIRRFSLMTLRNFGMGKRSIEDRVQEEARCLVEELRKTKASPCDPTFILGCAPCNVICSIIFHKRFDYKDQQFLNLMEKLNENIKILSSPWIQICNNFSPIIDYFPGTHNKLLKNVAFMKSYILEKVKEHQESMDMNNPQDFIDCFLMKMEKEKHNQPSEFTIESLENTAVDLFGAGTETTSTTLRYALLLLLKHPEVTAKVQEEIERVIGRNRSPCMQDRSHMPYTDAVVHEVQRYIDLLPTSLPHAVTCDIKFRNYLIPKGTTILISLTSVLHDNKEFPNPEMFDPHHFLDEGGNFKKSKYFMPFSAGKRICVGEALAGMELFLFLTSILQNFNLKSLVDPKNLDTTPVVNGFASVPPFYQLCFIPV
# CYP2C9 inh: inhibitors of human CYP2C9 | CYP2C9 Supersomes, luciferin-H conversion, luminescence | inhibition, % at 5 µM | 20% of 96,000 active;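 active = blocking of liver enzyme CYP2C9 beyond about 50% at 5 µM, limit read from the data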
# CYP2C19 inhib: inhibitors of human CYP2C19; P33261; CYP2C19 Supersomes, luciferin-H EGE luminescence, 30 min; inhibition, % at 5 µM; 21% of 96,000 active; AID 778;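 active = CYP2C19 inhibition above a set limit at 5 µM in the primary screen, cut at about 50% in these data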;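 also: plate controls were negative control wells for no effect and 2.5 mM tranylcypromine positive control for full effect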
# sEH act: soluble epoxide hydrolase (human) activation | P34913 | activation, % at 2 µM | purified human sEH enzymatic activity, activator screen | 0.04% of 91,000 active; in the data active = activation above about 37%
# An asterisk follows results filed as active; . = no result shown.
SMILES,sEH inh,CYP2C19 activ,CYP2C9 activ,CYP2C9 inh,CYP2C19 inhib,sEH act
CN(C)c1cc[nH]c(=O)c1C#N,-7,1.1,1.1,-7,-6,4
CSCCC(NS(=O)(=O)c1ccc(Cl)cc1)C(=O)OCC(=O)NC1CCCCC1 (stereo unspecified),22,0.9,0.7,28,5,-23
CCC(=O)Nc1nc2ccccc2n1Cc1ccccc1,.,0.7,1,2,29,.
COc1ccc(NC(=O)CC#N)cc1OC,-11,1.1,1,-2,-6,11
CCn1c(SCC(=O)N2CCc3ccccc32)nc2c(c1=O)SC(C)C2 (stereo unspecified),.,0.8,0.1,93*,23,.
COCc1nnc(NS(=O)(=O)c2ccc([N+](=O)[O-])cc2)s1,-8,1.2,0.2,82*,-20,6
O=C(c1ccc(COc2ccccc2Cl)o1)N1CCN(Cc2ccc3c(c2)OCO3)CC1,.,0.3,0.1,87*,72*,.
c1ccc(C[n+]2csc3ccccc32)cc1,-10,0.6,0.4,55*,41,13
O=C1C2C(c3ccccc3)C=CC(c3ccccc3)C2C(=O)N1CCCO (stereo unspecified),7,0.2,0.2,82*,82*,-6
CC(=O)Nc1ccccc1-c1nc2ccccc2nc1OCC(=O)c1ccc2ccccc2c1,4,0.8,0.3,68*,20,-4
CCOc1ccccc1N1CCN(S(=O)(=O)c2ccc(F)c(F)c2)CC1,13,0.5,0.6,38,45,-13
O=C(CSc1nc2ccccc2[nH]1)NCCCn1ccnc1,.,0.1,0.1,95*,92*,.
O=C(CSc1nnc(-c2ccccc2)c(-c2ccccc2)n1)NCc1ccco1,10,.,.,.,.,-8
CCOC(=O)C(NC(=O)c1ccccc1)(OCC1(CC)COC1)C(F)(F)F (stereo unspecified),5,.,.,.,.,-6
Cc1cc(C)c(NC(=O)/C(=C/c2ccco2)c2ccccc2)c(C)c1,-8,0.2,0.3,68*,77*,12
COc1ccc(CN2CCN(S(=O)(=O)c3ccc(NC(C)=O)cc3)CC2)cc1OC,-20,0.7,0.5,49,34,17
O=C(CSc1nnnn1C1CCCCC1)NCc1ccc2c(c1)OCO2,1,0.1,0.1,92*,92*,0
Cc1ccc(S(=O)(=O)CC2CSc3nc4ccccc4n32)cc1 (stereo unspecified),.,0.3,0.5,54*,68*,.
CCOc1ccc2[nH]c(=O)c(C(c3nnnn3Cc3ccco3)N3CCC(C)CC3)cc2c1 (stereo unspecified),-7,0.4,0.6,40,62*,11
COc1ccccc1/C=C/C=N/n1c(COc2ccccc2)n[nH]c1=S,-1,0.9,0.9,7,9,0
CCOC(=O)c1ccccc1NC(=O)/C=C/c1cc(OC)c(OC)c(OC)c1,2,1.1,1.1,-12,-7,-8
CC(C)N(Cc1nc(-c2ccccc2)no1)C(=O)CSc1ccccc1,19,0.1,0.2,79*,92*,-15
CCC(C)(C)n1nnnc1C(c1cc(OC)c(OC)c(OC)c1)N1CCN(c2ccccc2)CC1 (stereo unspecified),8,0.8,0.9,6,24,-8
Cc1ccc(C)c(Cn2nnc3c(=O)[nH]c(C4CCN(C(=O)c5cccs5)CC4)nc32)c1,-7,0.5,0.1,88*,51*,7
CCn1c(-c2cccnc2)n[nH]c1=S,13,.,.,.,.,-10
Cc1ccc(CC(=O)Nc2cccc(C)n2)cc1,0,0.3,0.8,23,74*,5
COc1ccc2ccccc2c1C1CC(=O)N2CN(C3CCCCC3)CSC2=C1C#N (stereo unspecified),1,0.4,0.1,90*,55*,0
